Experimental data published in PubChem BioAssay (Tox21).
Records with an inconclusive call do not appear. Activity calls are given as the source filed them. Unless noted, calls follow the shape of the dose curve; as a rule, active = well fitted curve in the direction sought with a large enough effect in the repeat runs; inconclusive = weak or mixed curves; inactive = no such curve, though single readings can be large; an effect the other way counts as inactive or inconclusive.

Tests used:
[1] = target: Peroxisome proliferator-activated receptor delta (Homo sapiens) (UniProt Q03181); test: qHTS assay to identify small molecule agonists of the peroxisome proliferator-activated receptor delta (PPARd) signaling pathway (AID 743212; calls by dose curve)
Peroxisome proliferator-activated receptor delta (Homo sapiens), sequence (Q03181 whole entry, looked up): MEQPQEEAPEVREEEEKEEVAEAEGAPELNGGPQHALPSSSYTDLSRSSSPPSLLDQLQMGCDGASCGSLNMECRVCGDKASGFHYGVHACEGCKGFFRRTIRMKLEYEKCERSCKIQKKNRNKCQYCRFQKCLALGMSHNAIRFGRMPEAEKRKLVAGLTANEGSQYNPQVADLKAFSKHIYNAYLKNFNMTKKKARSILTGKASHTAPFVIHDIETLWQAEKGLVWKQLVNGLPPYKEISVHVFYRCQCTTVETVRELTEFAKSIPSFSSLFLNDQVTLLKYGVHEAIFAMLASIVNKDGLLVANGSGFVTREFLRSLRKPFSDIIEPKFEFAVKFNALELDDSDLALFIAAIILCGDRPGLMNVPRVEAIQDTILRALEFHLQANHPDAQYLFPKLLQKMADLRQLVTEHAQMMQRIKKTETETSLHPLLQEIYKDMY
Procedure, shortened: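 GeneBLAzer PPARd UAS-bla HEK293H cells (beta-lactamase reporter under UAS control), plated and rested 5 h at 37 C, then exposed to compounds in DMSO at 37 C; LiveBLAzer B/G FRET substrate added, 2 h room temperature, fluorescence read.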

[2] = qHTS assay to identify small molecule antagonists of the peroxisome proliferator-activated receptor delta (PPARd) signaling pathway - cell viability counter screen (AID 743213); also: nearly all actives have a fitted effect of over 50% in size
Procedure, shortened: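 Cytotoxicity counter screen: CellTiter-Glo luminescence read 30 min after addition, in the same wells as the reporter assay. There, PPARd UAS-bla HEK293H cells (3000/well) were treated 17 h at 37 C with compound and 300 nM L165041.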

[3] = target: Peroxisome proliferator-activated receptor delta (Homo sapiens) (UniProt Q03181); test: qHTS assay to identify small molecule antagonists of the peroxisome proliferator-activated receptor delta (PPARd) signaling pathway (AID 743215; active = well fitted inhibition curve with a large enough effect in the signal ratio in the repeat runs, not every such curve was filed as active; the % refers to the signal ratio;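 also: cells stimulated with agonist L165041 at 300 nM final during compound exposure; series mostly up to about 62 µM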)
Procedure, shortened: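 HEK293H UAS-bla, PPARd; agonist L165041 300 nM final with cpd in DMSO; 37 C 17 h; FRET substrate, RT 2 h; fluorescence intensity.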

[4] = qHTS assay to identify small molecule agonists of the farnesoid-X-receptor (FXR) signaling pathway - cell viability counter screen (AID 743218); also: nearly all actives have a fitted effect of over 45% in size
Procedure, shortened: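 Parallel cytotoxicity test: compound-treated (16 h, 37 C) HEK 293T FXR-bla reporter cells were lysed with CellTiter-Glo and luminescence recorded.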

[5] = qHTS assay to identify small molecule antagonists of the farnesoid-X-receptor (FXR) signaling pathway - cell viability counter screen (AID 743221; active = well fitted cell-killing curve with a large enough effect in the repeat runs, not every such curve was filed as active; also: nearly all actives have a fitted effect of over 50% in size)
Procedure, shortened: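 Here viability was scored by luminescence after CellTiter-Glo addition to wells already read for beta-lactamase. Prior treatment: compound plus CDCA (50 uM final), 16 h, 37 C, HEK 293T FXR-bla cells.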

[6] = target: Vitamin D3 receptor (Homo sapiens) (UniProt P11473); test: qHTS assay to identify small molecule agonists of the vitamin D receptor (VDR) signaling pathway (AID 743222; calls by dose curve)
Vitamin D3 receptor (Homo sapiens), sequence (P11473 whole entry, looked up): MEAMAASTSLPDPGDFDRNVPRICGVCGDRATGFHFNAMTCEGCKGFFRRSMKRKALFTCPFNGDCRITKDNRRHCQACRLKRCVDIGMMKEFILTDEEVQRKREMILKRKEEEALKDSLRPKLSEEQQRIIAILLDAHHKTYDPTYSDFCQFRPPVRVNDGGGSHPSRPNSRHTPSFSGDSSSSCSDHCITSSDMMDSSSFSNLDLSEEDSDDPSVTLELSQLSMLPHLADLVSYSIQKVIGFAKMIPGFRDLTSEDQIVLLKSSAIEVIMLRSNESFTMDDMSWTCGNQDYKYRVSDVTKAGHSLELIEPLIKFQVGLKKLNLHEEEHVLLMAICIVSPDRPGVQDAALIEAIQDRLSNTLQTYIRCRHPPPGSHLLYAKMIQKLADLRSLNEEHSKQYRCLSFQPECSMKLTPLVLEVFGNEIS
Procedure, shortened: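 In VDR-bla cells, compound-induced beta-lactamase expression is quantified by FRET substrate fluorescence. Treatment lasts 16 h at 37C; substrate develops 2 h at room temperature.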

[7] = target: Vitamin D3 receptor (Homo sapiens) (UniProt P11473); test: qHTS assay to identify small molecule antagonists of the vitamin D receptor (VDR) signaling pathway (AID 743223; active = well fitted inhibition curve with a large enough effect in the signal ratio in the repeat runs, not every such curve was filed as active; the % refers to the signal ratio)
Procedure, shortened: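 Inhibition of agonist-driven VDR signalling is scored in VDR-bla cells: 3 nM final 1alpha,25-dihydroxyvitamin D3 plus compound, 16 h at 37C, then beta-lactamase detection by FRET substrate fluorescence after 2 h.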

[8] = qHTS assay to identify small molecule agonists of the vitamin D receptor (VDR) signaling pathway - cell viability counter screen (AID 743224); also: series mostly up to about 63 µM; nearly all actives have a fitted effect of over 50% in size
Procedure, shortened: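 Plated VDR-bla cells (4 h, 37C) received compound, incubated 16 h, then LiveBLAzer substrate 2 h RT; CellTiter-Glo added afterwards, luminescence read at 30 min.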

[9] = qHTS assay to identify small molecule antagonists of the vitamin D receptor (VDR) signaling pathway - cell viability counter screen (AID 743225); also: nearly all actives have a fitted effect of over 50% in size
Procedure, shortened: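 Compounds were pinned onto VDR-bla HEK 293T cells together with 1-alpha,25-dihydroxyvitamin D3 at 3 nM final. After 16 h at 37C and 5% CO2 plus the reporter readout, cell viability was measured by CellTiter-Glo luminescence (30 min, room temperature).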

[10] = qHTS assay to identify small molecule agonists of the NFkB signaling pathway (AID 1159509; active = well fitted curve in the direction sought with a large enough effect in the signal ratio in the repeat runs, not every such curve was filed as active; the % refers to the signal ratio; also: series mostly up to about 61 µM)
Procedure, shortened: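 NFkB-bla ME-180 cells with a beta-lactamase reporter under an NF-kB response element were plated overnight, treated with compounds in DMSO for 5 hr at 37 C, then loaded with FRET substrate for 1.5 hr at room temperature.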

[11] = qHTS assay to identify small molecule agonists of the NFkB signaling pathway - cell viability counter screen (AID 1159515; calls by dose curve; also: series mostly up to about 61 µM; nearly all actives have a fitted effect of over 55% in size)
Procedure, shortened: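 Using the same wells as the NFkB reporter read, ME-180 NFkB-bla cells given compounds for 5 hr were assessed for viability via CellTiter-Glo, with luminescence taken after a 30 min room-temperature incubation.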

[12] = qHTS assay to identify small molecule agonists of the endoplasmic reticulum stress response signaling pathway (AID 1159516; active = well fitted activation curve with a large enough effect in the signal ratio in the repeat runs, not every such curve was filed as active; the % refers to the signal ratio)
Procedure, shortened: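 An ESRE-bla HeLa cell assay: compounds were pin-transferred from DMSO onto overnight-plated cells and left 5 hr at 37 C. Substrate was then loaded for 2 hr at room temperature before reading fluorescence at 460 nm and 530 nm.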

[13] = qHTS assay to identify small molecule antagonists of the retinoid-related orphan receptor gamma (ROR-gamma) signaling pathway - cell viability counter screen (AID 1159520); also: nearly all actives have a fitted effect of over 50% in size
Procedure, shortened: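 Tet-on ROR gamma CHO cells (1,000/well) were plated 4 hr, given compounds in DMSO for 2 hr at 37 C, then induced with 1 uM final doxycycline for 16 hr. Viability was read as ATP by CellTiter-Glo luminescence after 30 min.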

[14] = target: Nuclear receptor ROR-gamma (Homo sapiens) (UniProt P51449); test: qHTS assay to identify small molecule antagonists of the retinoid-related orphan receptor gamma (ROR-gamma) signaling pathway (AID 1159521)
Procedure, shortened: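 Test compounds were applied to Tet-on RORγ CHO cells 2 h ahead of doxycycline hyclate (1 uM final). Luciferase reporter activity was quantified by luminescence after 16 h at 37 C and 5% CO2.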

[15] = qHTS assay to identify small molecule agonists of the AP-1 signaling pathway - cell viability counter screen (AID 1159525; calls by dose curve; also: nearly all actives have a fitted effect of over 55% in size)
Procedure, shortened: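 ME-180 AP-1-bla, 2500 cells/well, Opti-MEM + 0.5% dialyzed FBS; overnight 37 °C; cpd 15-pt titration, 5 h 37 °C; CellTiter-Glo 30 min RT; luminescence read; normalised to TOAB and DMSO controls.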

[16] = qHTS assay to identify small molecule agonists of the AP-1 signaling pathway (AID 1159526; calls by dose curve)
[17] = qHTS assay to identify small molecule agonists of the peroxisome proliferator-activated receptor delta (PPARd) signaling pathway - cell viability counter screen (AID 743211); also: nearly all actives have a fitted effect of over 55% in size
Procedure, shortened: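 In the same wells used for beta-lactamase reporter measurement, cytotoxicity is scored by CellTiter-Glo. HEK293H PPARd-bla cells receive compound for 17 h at 37C following a 5 h settling period.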

[18] = target: Bile acid receptor (Homo sapiens) (UniProt Q96RI1); test: qHTS assay to identify small molecule antagonists of the farnesoid-X-receptor (FXR) signaling pathway (AID 743217; active = well fitted inhibition curve with a large enough effect in the signal ratio in the repeat runs, not every such curve was filed as active; the % refers to the signal ratio)
Bile acid receptor (Homo sapiens), sequence (Q96RI1 whole entry, looked up): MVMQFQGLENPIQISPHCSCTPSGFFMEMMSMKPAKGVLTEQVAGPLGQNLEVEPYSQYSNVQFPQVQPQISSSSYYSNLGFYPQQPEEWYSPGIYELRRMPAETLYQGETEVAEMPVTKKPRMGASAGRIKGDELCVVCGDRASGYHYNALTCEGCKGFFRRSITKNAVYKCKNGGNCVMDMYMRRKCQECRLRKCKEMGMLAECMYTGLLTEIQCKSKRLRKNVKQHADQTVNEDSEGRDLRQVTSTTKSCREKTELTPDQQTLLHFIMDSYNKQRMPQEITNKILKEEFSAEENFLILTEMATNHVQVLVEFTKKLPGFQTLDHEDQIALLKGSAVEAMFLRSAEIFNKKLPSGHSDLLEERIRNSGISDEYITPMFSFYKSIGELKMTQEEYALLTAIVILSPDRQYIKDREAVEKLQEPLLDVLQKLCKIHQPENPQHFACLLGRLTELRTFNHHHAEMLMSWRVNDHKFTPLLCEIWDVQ
Procedure, shortened: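 GeneBLAzer FXR-UAS-bla HEK 293T, CDCA-stimulated (50 uM final). Compound treatment 16 h, 37 °C. Detection: beta-lactamase cleavage of B/G FRET substrate, fluorescence.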

[19] = target: Bile acid receptor (Homo sapiens) (UniProt Q96RI1); test: qHTS assay to identify small molecule agonists of the farnesoid-X-receptor (FXR) signaling pathway (AID 743220; active = well fitted activation curve with a large enough effect in the signal ratio in the repeat runs, not every such curve was filed as active; the % refers to the signal ratio)
Procedure, shortened: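 Beta-lactamase reporter under UAS control in GeneBLAzer FXR HEK 293T cells (5000/well) measured with LiveBLAzer FRET substrate after 2 h at room temperature. Compound exposure lasted 16 h at 37C.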

[20] = qHTS assay to identify small molecule agonists of the endoplasmic reticulum stress response signaling pathway - cell viability counter screen (AID 1159517; calls by dose curve)
Procedure, shortened: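 Luminescence readout: CellTiter-Glo, 30 min RT, same wells as the ESRE-bla reporter read. HeLa ESRE-bla, 1,500 cells/well, o/n 37 C; cpd 5 hr 37 C/5% CO2.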

Measured: Potency

CC(C)(C)OC(=O)N1C[C@@H](F)C[C@H]1C(=O)O
not listed: [17] | [18] | [19] | [20]
inactive: all other assays above

CC12CCC(CC1=O)C2(C)C (centres undefined)
not listed: [4] | [18] | [19] | [20]
inactive: all other assays above

C1=C\CC/C=C\CC/C=C\CC/1
not listed: [3] | [7] | [20]
inactive: all other assays above

O=C(O)C(O)[C@H](O)[C@@H](O)[C@H](O)[C@H](O)CO (some centres undefined)
not listed: [1] | [2] | [3] | [7] | [17] | [19]
inactive: all other assays above

C1COCCO1
not listed: [10] | [19]
inactive: all other assays above

Cc1nc(-c2ccc(OCC(C)C)c(C#N)c2)sc1C(=O)O
not listed: [1] | [3] | [6] | [7] | [17] | [18] | [19] | [20]
inactive: all other assays above

NCCNC(=O)c1ccc(Cl)cn1
not listed: [1] | [3] | [18] | [19] | [20]
inactive: all other assays above

CNC(=O)c1c(I)c(NC(=O)CCCCC(=O)Nc2c(I)c(C(=O)O)c(I)c(C(=O)NC)c2I)c(I)c(C(=O)O)c1I
not listed: [4] | [10] | [19]
inactive: all other assays above

Cc1c(F)cc2c(=O)c(C(=O)O)cn3c2c1CCC3C (centres undefined)
not listed: [3] | [18] | [19] | [20]
inactive: all other assays above

C=CCOc1nc(OCC=C)nc(OCC=C)n1
not listed: [2] | [4] | [7] | [9] | [18] | [19] | [20]
inactive: all other assays above

CCCCN(CCO)CCO
not listed: [1] | [3] | [4] | [18] | [19] | [20]
inactive: all other assays above

CN(C)CCOC(c1ccc(Cl)cc1)c1ccccn1 (centres undefined)
not listed: [4] | [7] | [17] | [18] | [19] | [20]
inactive: all other assays above

O=C(O)c1ccccc1-c1ccc(C(F)(F)F)cc1
not listed: [7] | [10]
inactive: all other assays above

COc1cc(C)cc(O)c1
not listed: [3] | [6] | [7] | [18] | [19] | [20]
inactive: all other assays above

O=C(O)c1ccc[n+]([O-])c1
not listed: [3] | [18] | [19] | [20]
inactive: all other assays above

OC/C=C/c1ccccc1
not listed: [3] | [14] | [18] | [19]
inactive: all other assays above

CC(C)(O)C(=O)c1ccc(OCCO)cc1
not listed: [3] | [4] | [6] | [7] | [18] | [19] | [20]
inactive: all other assays above
